We go through 20 compounds from PubChem BioAssay (Tox21).

Results filed as inconclusive are left out. A call without a number means that no potency is given here. Activity calls are given as the source filed them. The call rests on the fitted dose curve; in most records, active means well fitted curve in the direction sought with a large enough effect in the signal ratio in the repeat runs (not every such curve was filed as active); inconclusive means weak or mixed curves, or effect the other way; inactive means no such curve, though single readings can be large or run the other way; the % refers to the signal ratio.

Chain of Estrogen receptor (Homo sapiens) (P03372 whole entry, looked up): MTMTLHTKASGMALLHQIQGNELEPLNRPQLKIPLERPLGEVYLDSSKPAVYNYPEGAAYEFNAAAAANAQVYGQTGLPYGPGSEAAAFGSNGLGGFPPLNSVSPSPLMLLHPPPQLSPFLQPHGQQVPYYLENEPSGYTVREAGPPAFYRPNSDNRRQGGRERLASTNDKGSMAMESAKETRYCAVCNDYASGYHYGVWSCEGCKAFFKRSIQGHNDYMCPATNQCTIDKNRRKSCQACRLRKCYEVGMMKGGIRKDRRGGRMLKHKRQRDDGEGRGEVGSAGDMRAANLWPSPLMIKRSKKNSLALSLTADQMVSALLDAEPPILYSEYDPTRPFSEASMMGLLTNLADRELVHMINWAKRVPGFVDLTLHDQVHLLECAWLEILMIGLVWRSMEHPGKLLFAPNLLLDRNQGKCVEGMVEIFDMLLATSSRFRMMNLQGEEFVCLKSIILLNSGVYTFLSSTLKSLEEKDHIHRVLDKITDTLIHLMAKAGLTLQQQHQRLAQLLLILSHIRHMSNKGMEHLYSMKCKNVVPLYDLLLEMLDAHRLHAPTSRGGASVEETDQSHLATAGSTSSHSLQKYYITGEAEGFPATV

This experiment deals with Estrogen receptor (Homo sapiens) (UniProt P03372). Description: qHTS assay to identify small molecule antagonists of the estrogen receptor alpha (ER-alpha) signaling pathway (AID 743069). The conditions noted are these: HEK293 ER-alpha-UAS-bla, beta-lactamase ratio, antagonist mode; series mostly up to 69.4 µM. Summed up:
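In this cell-based reporter format, GripTite HEK293 cells harbouring ER-alpha-UAS-bla were grown overnight with 2% charcoal-stripped FBS, dosed with DMSO-dissolved compounds, then challenged with 17beta-estradiol. After 18 hr at 37C, beta-lactamase activity was detected by FRET fluorescence.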
For orientation: In qHTS, concentration-response curves come from the screen itself.
For the compound `O=S1(=O)CCCO1`, the Potency result is “inactive”.
Take `CCOC(=O)C(C)Oc1ccc(Oc2cnc3cc(Cl)ccc3n2)cc1` (stereo not given): the Potency result is “inactive”.
As to `COC(=O)CC(=O)OC`, the Potency result was “inactive”.
Turning to `C=C[Si](OCCOC)(OCCOC)OCCOC`, the Potency result is “inactive”.
In the case of `CN(C)/N=N/c1nc[nH]c1C(N)=O`, the Potency entry is “inactive”.
Next, `c1ccc2c(c1)[nH]c1ccccc12`: “inactive”; `CCCCCCC(C)O` (stereo not given): “inactive”.
With `CCC/C=C/C=O`, the Potency entry is “inactive”.
To `CCCCCCCCCCCCO` belongs “inactive”.
For `CC(C)[N+](C)(CCOC(=O)C1c2ccccc2Oc2ccccc21)C(C)C`, the Potency result is “inactive”.
With `C/C=C/C(=O)N(CC)c1ccccc1C`, the Potency entry was “inactive”.
`COC(=O)c1ccc(C)cc1`: the Potency entry was “inactive”.
Next, `CCc1cccc2c3c([nH]c12)C(CC)(CC(=O)O)OCC3` (stereo not given): “inactive”; `CCCCCCCCCCCCCO`: “inactive”; `CC(C)=CCO`: “inactive”.
Consider `CC(=O)Oc1c(C)c(C)c2c(c1C)CC[C@@](C)(CCC[C@H](C)CCC[C@H](C)CCCC(C)C)O2`, for which the Potency entry is “inactive”.
On to `Cc1ccc(C(C)(C)C)cc1`, for which the Potency result is “inactive”.
In the case of `CCO[Si](CCCNC(N)=O)(OCC)OCC`, the Potency result is “inactive”.
For `OC[C@H]1O[C@@H]2O[C@H]3[C@H](O)[C@@H](O)[C@@H](O[C@H]4[C@H](O)[C@@H](O)[C@@H](O[C@H]5[C@H](O)[C@@H](O)[C@@H](O[C@H]6[C@H](O)[C@@H](O)[C@@H](O[C@H]7[C@H](O)[C@@H](O)[C@@H](O[C@H]1[C@H](O)[C@H]2O)O[C@@H]7CO)O[C@@H]6CO)O[C@@H]5CO)O[C@@H]4CO)O[C@@H]3CO`, the Potency result is “inactive”.
For `CC1(C)O[C@@H]2C[C@H]3[C@@H]4C[C@H](F)C5=CC(=O)C=C[C@]5(C)[C@@]4(F)[C@@H](O)C[C@]3(C)[C@]2(C(=O)CO)O1`, the Potency result was “inactive”.
